Only some compounds are listed: those with a hit (about 9.3% of all), similar ones and a draw of the others.
HCMV inh: qHTS Assay for inhibitors of the human cytomegalovirus (HCMV). activity change, negative = inhibition, % at 57.5 µM. HFF cells, HCMV-luciferase reporter, 72 h; active compounds read low. 410,000 compounds, 4.5% hits. AID 1259415, 2018; in the data active = activity change below about -60%; inconclusive = no clear call, values can overlap the other calls; inactive = above about -39%
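Luciferase read-out from HCMV-luciferase-infected HFFs (MOI 1 PFU/cell) 72 h post infection at 37C; compounds added after 16 h cell attachment; activity normalized between buffer-only basal and Salinomycin (10uM) inhibitor controls.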
VACV Venus inh: qHTS for Stage-Specific Inhibitors of Vaccinia Orthopoxvirus: Venus Reporter Primary qHTS. 330,000 compounds, 0.46% hits. AID 720580, 2013. Vaccinia virus Venus reporter expression, fluorescence. Potency, µM (series often up to 36.5 µM), inactives show top-dose activity change, negative = inhibition, usual class: inhibitors; calls by dose curve; tested in A549 cells; note: potency is the fitted concentration of half-maximal effect; nearly all actives have a fitted effect of over 30% in size
HCV inhibitor: qHTS Assay for Inhibitors of Hepatitis C Virus (HCV). Potency, µM (highest dose often 41.8 µM), for the others: at the highest dose activity change, negative = inhibition, hits mostly inhibitors. 340,000 compounds, 3.4% hits. AID 651820, 2012. Huh7.5.1 HCVcc-Cre infection, luciferase reporter, 44 h; note: potency is the fitted concentration of half-maximal effect
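After 44 h co-culture of compound, cells and HCVcc-Cre (~0.5 moi), substrate is added for 15 min at room temperature and luciferase measured over 15 sec. Cells were seeded at 1,000/well and pre-cultured 4 h.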
FMDV inh: High Throughput Screening for Foot and Mouth Disease Virus Antivirals. FMDV antiviral cell-based qHTS. Potency, µM (doses to about 57.9 µM), for the others: top-dose activity change, negative = inhibition, usual class: inhibitors. 410,000 compounds, 1.2% hits. AID 1159524, 2015; calls by dose curve; tested in HEK293T cells; note: read-out not given here; potency is the fitted concentration of half-maximal effect; nearly all actives have a fitted effect of over 45% in size
Vaccinia mCherry: qHTS for Stage-Specific Inhibitors of Vaccinia Orthopoxvirus: mCherry Reporter Primary qHTS; Vaccinia virus mCherry reporter infection, fluorescence; Potency, µM (doses to about 36.5 µM), without a hit: at the top dose activity change, negative = inhibition, usual class: inhibitors; 310,000 compounds, 0.63% hits; AID 720579, 2013; calls by dose curve; tested in A549 cells; note: potency is the fitted concentration of half-maximal effect; nearly all actives have a fitted effect of over 35% in size
Sm TGR block: qHTS Assay for the Inhibitors of Schistosoma Mansoni Peroxiredoxins; Schistosoma mansoni thioredoxin glutathione reductase (TGR), Q962Y6; purified TGR, DTNB reduction, TNB absorbance 405 nm; Potency, µM (doses to about 114 µM), without a hit: at the top dose activity change, negative = inhibition, actives largely listed as inhibitors; 360,000 compounds, 3% hits; note: potency is the fitted concentration of half-maximal effect; nearly all actives have a fitted effect of over 60% in size
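First, TGR (20 nM dispensed) and NADPH were mixed with compound. Second, a 15 min room-temperature incubation followed. Third, further NADPH and then DTNB were added to start the reaction. Finally, TNB absorbance was monitored kinetically.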
Starred values were filed as active, the others as inactive. Unless noted, calls come from the whole dose curve; as a rule, active = well fitted curve in the direction sought with a large enough effect; inconclusive = small, poorly fitted or top-dose-only effect, or another doubt; inactive = no such curve, though single readings can be large; an effect the other way counts as inactive or inconclusive. % is set by controls: 0 for no effect and ±100 for the full control effect.

Screening C=CCOCCN1C(=O)C2C3C=CC(C2C1=O)C1C2C(=O)N(CCOCC=C)C(=O)C2C31 (stereo not drawn) returned HCMV inh -16.4, VACV Venus inh -3.9%, HCV inhibitor -13.3%, FMDV inh -3.4%, Vaccinia mCherry -19.4% and Sm TGR block -26.3%.
For Cc1ccc(N=c2c([N+](=O)[O-])nn(-c3ccccc3)n2O)c(C)c1 the results were HCMV inh 116.4, HCV inhibitor inconclusive, FMDV inh 6.7% and Sm TGR block 31.6µM*.
COc1ccc(S(=O)(=O)Nc2c(C)cc(C)cc2C)c2cccnc12 was read as HCMV inh -61.8*, VACV Venus inh -15.8%, HCV inhibitor 14.3%, FMDV inh inconclusive, Vaccinia mCherry inactive and Sm TGR block 2.5%.
`CC(C)(C)OC(=O)N1CCC(c2c(C(=O)NCCN3CCC(Cc4ccccc4)CC3)cnn2-c2ccccc2)CC1` gave HCMV inh inconclusive, VACV Venus inh 11.2µM*, FMDV inh inconclusive, Vaccinia mCherry inconclusive and Sm TGR block -2.6%.
CC(C)N(C(=O)[C@H]1C[C@H](CC(=O)NCC23CC4CC(CC(C4)C2)C3)C(=O)N2CCc3c([nH]c4cc(-c5ccco5)ccc34)[C@]12C)C(C)C was read as HCMV inh -21.2, VACV Venus inh inconclusive, HCV inhibitor 4.5%, FMDV inh -26.0% and Vaccinia mCherry 28.2µM*.
Screening Cc1ccc(N(C)C(=O)c2sc3nc4n(c(=O)c3c2C)CCCC4)cc1C returned HCMV inh inconclusive, VACV Venus inh -24.6%, FMDV inh -22.5%, Vaccinia mCherry -16.5% and Sm TGR block -15.3%.
N#Cc1c(Cl)nc(Cl)c2c1CCN(Cc1ccccc1)C2 was read as HCMV inh -5.0, VACV Venus inh -15.2%, HCV inhibitor inconclusive, FMDV inh inconclusive, Vaccinia mCherry -21.4% and Sm TGR block 35.5µM*.
`O=C(Cn1ccc(NC(=O)OCc2ccccc2)nc1=O)NCCc1ccccn1` gave HCMV inh -2.6, VACV Venus inh -6.5%, HCV inhibitor 5.1%, FMDV inh -5.2%, Vaccinia mCherry inactive and Sm TGR block 31.6µM*.
Screening O=C(CNCC(=O)Nc1ccc(F)c(F)c1F)Nc1ccc(F)c(F)c1F returned HCMV inh -82.8*, HCV inhibitor 13.6%, FMDV inh -4.4% and Sm TGR block 3.9%.
`CCCC[n+]1ccn(C2=C([O-])c3ccccc3C(=O)/C2=N\S(=O)(=O)c2ccccc2)c1` gave HCMV inh inconclusive, VACV Venus inh inconclusive, HCV inhibitor 11.2µM*, FMDV inh 22.4µM*, Vaccinia mCherry inconclusive and Sm TGR block 3.2%.
For Cc1ccc(Oc2nc3c(c(=O)n(Cc4ccccc4)c(=O)n3C)n2C)cc1C the results were HCMV inh 1.0, VACV Venus inh -4.1%, FMDV inh 14.1µM*, Vaccinia mCherry inactive and Sm TGR block 8.1%.
`Cc1ccc(C2C(C(=O)c3sc(C)nc3C)=C(O)C(=O)N2CCN(C)C)o1` (stereo not drawn) gave HCMV inh 29.7, VACV Venus inh -1.8%, HCV inhibitor 8.2%, FMDV inh 8.5%, Vaccinia mCherry -3.9% and Sm TGR block 44.7µM*.
Screening CCOC(=O)c1cccc(NC(=O)c2cc(-c3ccc(Cl)s3)nc3ccccc23)c1 returned HCMV inh 4.0, VACV Venus inh -7.7%, FMDV inh -20.0%, Vaccinia mCherry -14.6% and Sm TGR block inconclusive.
CN(C1CCCCC1)S(=O)(=O)c1ccc(NC(=O)CCC(=O)O)cc1 was read as HCMV inh -3.2, VACV Venus inh -5.0%, HCV inhibitor 23.6%, FMDV inh -1.9% and Sm TGR block -2.7%.
CCCOC(=O)c1ccc(NC(=O)c2ccccc2[N+](=O)[O-])cc1 was read as HCMV inh -99.7*, HCV inhibitor inconclusive, FMDV inh 43.2% and Sm TGR block -0.2%.
Screening CCOC(=O)C1(NC(=O)CN2C(=O)c3ccccc3C2=O)CCCC1 returned HCMV inh -17.2, VACV Venus inh -4.7%, HCV inhibitor 26.3%, FMDV inh -6.6% and Vaccinia mCherry -12.8%.
For CCO[C@H]1[C@H](NC(=O)c2cccnc2)c2ccccc2C12CCN(C(=O)c1cc(C)n(C)n1)CC2 the results were VACV Venus inh -7.0%, FMDV inh 4.4% and Vaccinia mCherry -13.9%.

Bioassay records from PubChem BioAssay.
